In PubChem BioAssay (Tox21):
Inconclusive results are not listed. The source made the active and inactive calls. Unless noted, the call rests on the fitted dose curve; in most records, active means well fitted curve in the direction sought with a large enough effect in the repeat runs; inconclusive means weak or mixed curves; inactive means no such curve, though single readings can be large; an effect the other way counts as inactive or inconclusive.

What was measured:
[1] = target: Progesterone receptor (Homo sapiens) (UniProt P06401); assay: qHTS assay to identify small molecule agonists of the progesterone receptor (PR) signaling pathway (AID 1346784; calls by dose curve; further: nearly all actives have a fitted effect of over 30% in size)
Chain of Progesterone receptor (Homo sapiens) (P06401 whole entry, looked up): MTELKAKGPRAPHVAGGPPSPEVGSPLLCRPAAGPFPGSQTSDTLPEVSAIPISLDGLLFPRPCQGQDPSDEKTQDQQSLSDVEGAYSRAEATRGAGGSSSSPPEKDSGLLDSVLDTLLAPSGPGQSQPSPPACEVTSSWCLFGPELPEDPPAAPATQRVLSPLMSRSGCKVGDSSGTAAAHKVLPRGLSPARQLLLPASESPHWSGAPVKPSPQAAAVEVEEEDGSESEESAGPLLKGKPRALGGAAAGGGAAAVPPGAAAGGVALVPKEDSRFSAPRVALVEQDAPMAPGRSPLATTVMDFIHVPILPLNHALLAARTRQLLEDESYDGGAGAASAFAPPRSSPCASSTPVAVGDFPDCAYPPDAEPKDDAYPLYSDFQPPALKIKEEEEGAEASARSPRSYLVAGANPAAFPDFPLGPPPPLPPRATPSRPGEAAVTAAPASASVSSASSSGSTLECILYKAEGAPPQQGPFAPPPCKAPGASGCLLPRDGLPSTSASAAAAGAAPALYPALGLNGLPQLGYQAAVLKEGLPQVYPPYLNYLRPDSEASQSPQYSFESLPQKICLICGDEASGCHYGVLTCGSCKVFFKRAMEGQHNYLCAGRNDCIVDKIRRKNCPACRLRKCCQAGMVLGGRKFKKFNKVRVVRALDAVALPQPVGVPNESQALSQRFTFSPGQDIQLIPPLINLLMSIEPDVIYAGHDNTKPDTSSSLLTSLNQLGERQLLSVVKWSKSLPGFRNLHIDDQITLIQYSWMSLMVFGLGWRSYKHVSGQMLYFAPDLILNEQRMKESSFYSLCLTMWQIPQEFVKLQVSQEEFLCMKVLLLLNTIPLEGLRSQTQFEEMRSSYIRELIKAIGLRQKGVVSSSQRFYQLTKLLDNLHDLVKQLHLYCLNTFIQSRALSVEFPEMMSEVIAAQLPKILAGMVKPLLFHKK
Summary of the method: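 Beta-lactamase reporter read-out: after 16 hr compound treatment at 37C and a further 2 hr at room temperature with LiveBLAzer B/G FRET substrate, fluorescence was measured in PR-UAS-bla HEK 293T cells grown in 2% charcoal-stripped serum.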

[2] = target: Progesterone receptor (Homo sapiens) (UniProt P06401); assay: qHTS assay to identify small molecule antagonists of the progesterone receptor (PR) signaling pathway (AID 1346795; active means well fitted inhibition curve with a large enough effect in the signal ratio in the repeat runs, not every such curve was filed as active; the % refers to the signal ratio; further: potency means the concentration at half of the fitted maximal effect)
Summary of the method: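 Read-out is fluorescence from the LiveBLAzer B/G FRET substrate, cleaved by a UAS-controlled beta-lactamase in PR-UAS-bla HEK293T cells after 16 hr exposure to compound plus 1 nM promegestone (final), followed by 2 hr at room temperature.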

[3] = qHTS assay to identify small molecule antagonists of the progesterone receptor (PR) signaling pathway - cell viability counter screen (AID 1346798);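 further: HEK293T PR-UAS-bla cells stimulated with the agonist R5020; series mostly up to about 92 µM; nearly all actives have a fitted effect of over 50% in size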
Summary of the method: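 HEK293T PR-UAS-bla, 2% charcoal-stripped FBS; 4 hr pre-plate; cpd + R5020, 16 h 37C; LiveBLAzer read first; then CellTiter-Glo 30 min RT, luminescence.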

[4] = qHTS assay to identify small molecule agonists of the progesterone receptor (PR) signaling pathway - cell viability counter screen (AID 1346799; calls by dose curve; further: nearly all actives have a fitted effect of over 45% in size)
Summary of the method: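 Luminescence from CellTiter-Glo, added after the beta-lactamase FRET read in the same wells, gave cytotoxicity in PR-UAS-bla HEK293T cells treated with compounds for 16 hr at 37C.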

[5] = qHTS assay to identify small molecule antagonists of the TGF-beta/Smad signaling pathway - cell viability counter screen (AID 1346824); further: nearly all actives have a fitted effect of over 50% in size
Summary of the method: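 Cytotoxicity counter-screen run in the same wells as the beta-lactamase Smad reporter read: CellTiter-Glo luminescence after 30 min at room temperature. HEK 293T SBE-bla cells had 5 hr compound exposure at 37 C with TGF-beta1 (0.25 ng/mL stock).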

[6] = qHTS assay to identify small molecule agonists of the TGF-beta/Smad signaling pathway - cell viability counter screen (AID 1346829); further: top concentration of the series differs between compounds; nearly all actives have a fitted effect of over 45% in size
Summary of the method: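 Cytotoxicity counter screen: CellTiter-Glo luminescence (30 min, room temperature) measured in the SBE-bla HEK 293T reporter wells after 5 hr compound treatment at 37 C and the 2 hr substrate step.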

[7] = qHTS assay to identify small molecule agonists of the TGF-beta/Smad signaling pathway (AID 1346859; active means well fitted activation curve with a large enough effect in the signal ratio in the repeat runs, not every such curve was filed as active; the % refers to the signal ratio; further: series mostly up to about 77 µM)
Summary of the method: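 SBE-bla HEK 293T, 4,000 cells/well, plated o/n; cpd in DMSO, 5 hr, 37 C/5% CO2; B/G FRET substrate 2 hr RT; ex 405, em 460/530 nm.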

[8] = target: Thyrotropin-releasing hormone receptor (Homo sapiens) (UniProt P34981); assay: qHTS assay to identify small molecule antagonists of the thyrotropin-releasing hormone receptor (TRHR) signaling pathway (AID 1346877; active means well fitted inhibition curve with a large enough effect in the repeat runs, not every such curve was filed as active; further: series mostly up to about 51 µM)
Chain of Thyrotropin-releasing hormone receptor (Homo sapiens) (P34981 whole entry, looked up): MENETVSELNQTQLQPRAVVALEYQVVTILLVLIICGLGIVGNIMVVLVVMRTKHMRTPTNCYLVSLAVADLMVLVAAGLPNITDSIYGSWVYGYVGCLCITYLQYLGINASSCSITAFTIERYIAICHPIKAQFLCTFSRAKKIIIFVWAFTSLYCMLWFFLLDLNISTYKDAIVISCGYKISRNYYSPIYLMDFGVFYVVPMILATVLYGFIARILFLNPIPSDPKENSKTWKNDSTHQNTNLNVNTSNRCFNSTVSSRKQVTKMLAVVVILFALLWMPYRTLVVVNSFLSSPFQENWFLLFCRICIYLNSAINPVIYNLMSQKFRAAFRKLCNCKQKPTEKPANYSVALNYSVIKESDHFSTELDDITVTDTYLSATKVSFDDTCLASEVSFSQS
Summary of the method: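 Kinetic fluorescence (3 min, 1 s resolution) following stimulation with TRH at 1 nM final; HEK293 cells bearing human TRHR; 5 min compound preincubation at RT; concentration-response over 15 points, triplicates.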

[9] = target: Thyrotropin-releasing hormone receptor (Homo sapiens) (UniProt P34981); assay: qHTS assay to identify small molecule agonists of the thyrotropin-releasing hormone receptor (TRHR) signaling pathway (AID 1346891; calls by dose curve; further: series mostly up to about 58 µM)
Summary of the method: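 Intracellular calcium rise, read as fluorescence every second for 3 min, served as the agonist signal in dye-loaded HEK293 cells expressing TRHR; each compound ran at 15 concentrations in triplicate.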

[10] = Human pregnane X receptor (PXR) small molecule agonists, qHTS cell viability counter screen (AID 1346977); further: nearly all actives have a fitted effect of over 50% in size; further: potency means the concentration at half of the fitted maximal effect
Summary of the method: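 PXR-Luc HepG2, 2,000 cells/well, 5% charcoal-stripped FBS; 5hr settle; cpd 24hr, 37C/5% CO2; CellTiter-Fluor at 23hr, read 1hr later (fluorescence).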
On the % scale 0 is the no-effect control and ±100 the full control effect.

CCCCCC[C@@H](O)C/C=C\CCCCCCCC(=O)OC
inactive: Potency [1] | Potency [2] | Potency [3] | Potency [4] | Potency [5] | outcome [6] | Potency [7] | outcome [8] | Potency [9]

OC[C@H]1O[C@@H](OCCc2ccc(O)cc2)[C@H](O)[C@@H](O)[C@@H]1O
inactive: Potency [1] | Potency [2] | Potency [3] | Potency [4] | Potency [5] | outcome [6] | Potency [7] | outcome [8] | Potency [9]

Nc1cccc(S(=O)(=O)c2cccc(N)c2)c1
inactive: Potency [1] | Potency [2] | Potency [3] | Potency [4] | Potency [5] | outcome [6] | Potency [7] | outcome [8] | Potency [9] | Potency [10]

O=C(O)c1ccccc1Cl
inactive: Potency [1] | Potency [2] | Potency [3] | Potency [4] | Potency [5] | outcome [6] | Potency [7] | outcome [8] | Potency [9] | Potency [10]

CCCCC(CC)CN1C(=O)C2C3C=CC(C3)C2C1=O (stereo not drawn)
active: Potency [2] 34.4 µM
inactive: Potency [1] | Potency [3] | Potency [4] | Potency [5] | outcome [6] | Potency [7] | outcome [8] | Potency [9]

COc1ccc(C)cc1[N+](=O)[O-]
inactive: Potency [1] | Potency [2] | Potency [3] | Potency [4] | Potency [5] | outcome [6] | Potency [7] | outcome [8] | Potency [9] | Potency [10]

NCc1ccccc1Sc1ccccc1CO
inactive: Potency [1] | Potency [2] | Potency [3] | Potency [4] | Potency [5] | outcome [6] | Potency [7] | outcome [8] | Potency [9] | Potency [10]

O=C1c2ccccc2S(=O)(=O)N1CCCCN1CCN(c2ncccn2)CC1
inactive: Potency [1] | Potency [2] | Potency [3] | Potency [4] | Potency [5] | outcome [6] | Potency [7] | outcome [8] | Potency [9]

O=[N+]([O-])c1ccc(NCCO)c(OCCO)c1
inactive: Potency [1] | Potency [2] | Potency [3] | Potency [4] | Potency [5] | outcome [6] | Potency [7] | outcome [8] | Potency [9]
active: Potency [10] 48.6 µM

C=C(C)C(=O)OCCOCC
inactive: Potency [1] | Potency [2] | Potency [3] | Potency [4] | Potency [5] | outcome [6] | Potency [7] | outcome [8] | Potency [9]

c1ccc(CNCCNCc2ccccc2)cc1
inactive: Potency [1] | Potency [2] | Potency [3] | Potency [4] | Potency [5] | outcome [6] | Potency [7] | outcome [8] | Potency [9]

CCC(CC)Nc1ccc(C)c(C)c1
inactive: Potency [1] | Potency [2] | Potency [3] | Potency [4] | Potency [5] | outcome [6] | Potency [7] | outcome [8] | Potency [9]

C=CC(=O)OCCOc1ccccc1
inactive: Potency [1] | Potency [2] | Potency [3] | Potency [4] | Potency [5] | outcome [6] | Potency [7] | outcome [8] | Potency [9] | Potency [10]

O=C(O)c1ccc(-n2nc(-c3ccccc3O)nc2-c2ccccc2O)cc1
active: Potency [2] 6.68 µM
inactive: Potency [1] | Potency [3] | Potency [4] | Potency [5] | outcome [6] | Potency [7] | outcome [8] | Potency [9]

CCCCCCCCCCCC(=O)OC[C@@H](O)[C@H]1OC[C@H](OCCO)[C@H]1OCCO
inactive: Potency [1] | Potency [2] | Potency [3] | Potency [4] | Potency [5] | outcome [6] | Potency [7] | outcome [8] | Potency [9]

C[Si](C)(CCCN)O[Si](C)(C)CCCN
inactive: Potency [1] | Potency [2] | Potency [3] | Potency [4] | Potency [5] | outcome [6] | Potency [7] | outcome [8] | Potency [9] | Potency [10]

C[C@@H](c1ncncc1F)C(O)(Cn1cncn1)c1ccc(F)cc1F (stereo partly drawn)
inactive: Potency [1] | Potency [2] | Potency [3] | Potency [4] | Potency [5] | outcome [6] | Potency [7] | outcome [8] | Potency [9]

CC(C)(CO)[N+](=O)[O-]
inactive: Potency [1] | Potency [2] | Potency [3] | Potency [4] | Potency [5] | outcome [6] | Potency [7] | outcome [8] | Potency [9]

Nc1ccc(S(=O)(=O)Nc2ccccc2)cc1
inactive: Potency [1] | Potency [2] | Potency [3] | Potency [4] | Potency [5] | outcome [6] | Potency [7] | outcome [8] | Potency [9]

COC(C)OC
inactive: Potency [1] | Potency [2] | Potency [3] | Potency [4] | Potency [5] | outcome [6] | Potency [7] | outcome [8] | Potency [9] | Potency [10]

O=C(O)CNCC(=O)O
inactive: activation [1] 1.22% [at 8.39 µM] | activity change, negative = inhibition [2] 1.55% [at 8.39 µM] | activity change, negative = cytotoxicity [3] -2.59% [at 8.39 µM] | activity change, negative = cytotoxicity [4] 20.3% [at 8.39 µM] | viability change, negative = cytotoxic [5] 10.5% [at 6.97 µM] | activity change, negative = cytotoxicity [6] -7.04% [at 6.97 µM] | activation [7] 6.59% [at 6.97 µM] | activity, negative = inhibition [8] -17.8% [at 4.65 µM] | activation [9] 0.139% [at 5.23 µM] | activity change, negative = cytotoxicity [10] 4.27% [at 8.39 µM]

O=C1CCC(=O)O1
inactive: Potency [1] | Potency [2] | Potency [3] | Potency [4] | Potency [5] | outcome [6] | Potency [7] | outcome [8] | Potency [9] | Potency [10]
